Test results published in PubChem BioAssay AID1259415 (National Center for Advancing Translational Sciences (NCATS), 2018).
About 18,000 (4.4%) of roughly 410,000 compounds were called active. Another 7% or so got no clear call; they are omitted. For the sample, actives were picked, then their nearest neighbours and some compounds at random. Values without a mark were called inactive. Cut-off read from the data, not from the text of the source: active = activity change below about -60%; inconclusive = no clear call, values can overlap the other calls; inactive = above about -39%.
% is set by controls: 0 for no effect and ±100 for the full control effect.

Test: qHTS Assay for inhibitors of the human cytomegalovirus (HCMV)
Settings: HFF cells, HCMV-luciferase reporter, 72 h; at 57.5 µM; active compounds read low
Excerpt: NCGC Assay Overview: Infection with human cytomegalovirus (HCMV) continues to pose significant threats for pregnant women and immunocompromised hosts. HCMV causes serious morbidity and mortality in transplant recipients, and congenital HCMV is the leading infectious cause of mental retardation and deafness in children. In the 1990s, the annual costs associated with the disease burden of congenital CMV were estimated at around $2 billion. A HCMV vaccine is not available yet and HCMV therapies result in intolerable side effects and emergence of drug resistant viruses. […] Towards this goal we have developed and characterized a luciferase HCMV reporter that was initially used in 96 well plates and then optimized to 1536-well plates for utilization in screening of the MLSMR collection, the NGCG diversity collection and the NCGC Pharmaceutical Collection of approved and investigational drugs.
NCGC Assay Protocol Summary:
This is a cell-based assay for HCMV inhibition in HFFs cells. The screening used 2 compound doses and the HCMV-luciferase at MOI of 1 PFU/cell. Cells were treated and infected with HCMV. At 72 h post infection cell lysates were collected and luciferase activity was determined using the Glomax-Multi + Detection System (Promega, Madison, WI). Data were normalized to the controls for basal activity (buffer only) and known HCMV inhibitors Salinmoycin.
1536-well assay protocol for the assay:
(1) Add 3 ul CMV/HFF cell culture. 1000 cells/well in DMEM nirmal media.
(2) Incubate 16 hr at 37C.
(3) Add 23 nl control compound, 10uM of Salinomycin.
(4) Add 23 nl compounds in DMSO solution.
(5) Add 3 ul CMV suspension. Final 1 puf/ul, Virus stock 2000pfu/ul
(6) Incubate 72 hrs at 37C.
(7) Add 4 ul OneGlo Luc Reagent.
(8) Incubate 5 min at room temperature.
With `CCOC(=O)C1CCCN(CC(=O)Nc2cc(C)c3c(=O)oc4ccccc4c3n2)C1` (stereo not given) the activity change, negative = inhibition was 17.3%. `CCOC(=O)c1c(C)[nH]c(C)c1S(=O)(=O)N1CCC(C(=O)Nc2ccc(C)c(Cl)c2)CC1` showed an activity change, negative = inhibition of 1.11%. `CCc1cc2c(NC(Cc3ccccc3)C(=O)O)ncnc2s1` (stereo not given) showed an activity change, negative = inhibition of 32.8%. In the case of `CC1=C(C(=O)N(C(C)C)C(C)C)CC(CC(=O)NCCCCc2ccccc2)C(=O)N1CCC1=CCCCC1` (stereo not given), the activity change, negative = inhibition is reported as -112% (active). `CC(=O)c1ccc(N2CCN(C3C(=O)c4ccccc4N3C(C)=O)CC2)cc1` (stereo not given) gave an activity change, negative = inhibition of 0%. For `CC(=O)NC(c1ccccc1)c1nc(-c2cccc(C(C)C)c2)cs1` (stereo not given), the activity change, negative = inhibition was -66.8% (active). For `COc1ccc(OCC(=O)Nc2cc(C)c(Cl)cc2OC)c([N+](=O)[O-])c1`, the activity change, negative = inhibition was -64.3% (active). For `CC(=O)N1CCCc2cc(S(=O)(=O)N3CCC(C(=O)NC4CCCCC4)CC3)ccc21`, the activity change, negative = inhibition was 6.82%. `COC(=O)CNC(c1ccccc1Cl)c1cc(Br)ccc1NC(=O)CCN1CCOCC1` (stereo not given) gave an activity change, negative = inhibition of -21.3%. `Cc1ccc(Cn2cc(CCC(=O)NCc3ccc(OC(C)C)cc3)c3ccccc32)cc1` showed an activity change, negative = inhibition of 4.19%. In the case of `COc1ccc(CCNC(=O)NS(=O)(=O)c2ccc(C)cc2)cc1OC`, the activity change, negative = inhibition is reported as 12.4%. In the case of `COc1ccc(Cn2c(=O)c3oc4ccccc4c3n(CC(=O)Nc3ccc(F)cc3F)c2=O)cc1`, the activity change, negative = inhibition is reported as 6.84%. `COc1ccc(Cl)cc1NC(=O)CCC(=O)c1ccc(C)cc1` gave an activity change, negative = inhibition of -19.2%. In the case of `CC(C)(C)C1CCC(C(=O)Nc2cccnc2)CC1` (stereo not given), the activity change, negative = inhibition is reported as -93.5% (active). `CN(C)c1ccc(C(CNS(=O)(=O)c2cc(F)ccc2F)N2CCOCC2)cc1` (stereo not given) showed an activity change, negative = inhibition of -0.38%. With `O=C(NCCCN1CCN(c2ccc(F)cc2)CC1)Nc1ccc([N+](=O)[O-])cc1` the activity change, negative = inhibition was -37.5%. Work on `CCOC(=O)c1ccc(NC(=O)C2CC(=O)NC(=Nc3ccc(C)c(C)c3)S2)cc1` (stereo not given) yielded an activity change, negative = inhibition of -14.2%. For `Cc1nn(-c2ccccc2)c(Cl)c1/C=N/NC(=O)c1nn(C)cc1[N+](=O)[O-]`, the activity change, negative = inhibition was -99% (active). Work on `COc1cccc(N2CCN(S(=O)(=O)c3ccc4c(c3)CCCN4C(C)=O)CC2)c1` yielded an activity change, negative = inhibition of -9.24%. With `COc1cccc(C(c2nnnn2-c2ccc3c(c2)OCCO3)N2CCC3(CC2)C(=O)NCN3c2ccccc2)c1OC` (stereo not given) the activity change, negative = inhibition was -15.1%. Work on `Cc1cc(NC(=O)c2cccc(Cl)c2)ccc1-c1cc2ccccc2oc1=O` yielded an activity change, negative = inhibition of 28.2%. In the case of `COc1cc(NC(=O)c2ccccc2NS(=O)(=O)c2ccc(Cl)s2)cc(OC)c1`, the activity change, negative = inhibition is reported as -99.7% (active). For `COc1cc(/C=C2/SC(=S)N(Cc3ccccc3)C2=O)cc(OC)c1O`, the activity change, negative = inhibition was -63.1% (active). With `Cc1ccc(CN2C(=O)SC(Nc3ccccc3)C2=O)cc1` (stereo not given) the activity change, negative = inhibition was 4.93%. `Cc1ccc(S(=O)(=O)c2cn(Cc3ccccc3)c3cc(N4CCCC4)c(F)cc3c2=O)c(C)c1` gave an activity change, negative = inhibition of 10.5%. Compound `COc1cccc(/C=C2\Sc3ccc(C(=O)NCC4CCCO4)cc3N(C)C2=O)c1` (stereo not given) has an activity change, negative = inhibition of -14.4%. Compound `COc1cc(C(=O)N2CCC(c3ccncc3)CC2)cc(OC)c1OC` has an activity change, negative = inhibition of 18%. Work on `O=C1CSC2(C(=O)N(Cc3ccccc3)c3ccccc32)N1c1cccc(F)c1` (stereo not given) yielded an activity change, negative = inhibition of -27.5%. Compound `COc1ccc2c(c1)c(=O)c(S(=O)(=O)c1ccc(F)cc1)cn2CC(=O)Nc1ccc(C)cc1C` has an activity change, negative = inhibition of -7.71%. With `CCOC(=O)C1CCCN(C(=O)c2ccc(N(C)C)cc2)CC1` (stereo not given) the activity change, negative = inhibition was 14.9%. For `Cc1nc2ccccc2c2oc(C(=O)NCCCN3CCC(C)CC3)cc12`, the activity change, negative = inhibition was 52.7%. With `C[n+]1ccc(/C=C/c2c[nH]c3ccccc23)cc1` the activity change, negative = inhibition was -99.1% (active). In the case of `CCn1cc(C(=O)N2CCN(c3cc(Cl)ccc3C)CC2)c(=O)c2cc(S(=O)(=O)N3CCCC3)ccc21`, the activity change, negative = inhibition is reported as -11.4%. With `CCOc1ccc(NC(=O)CSc2nc3ccccc3c(=O)n2Cc2cccs2)cc1` the activity change, negative = inhibition was -62.8% (active). With `CCOc1ccccc1NC(=O)C1CCCN(C(=O)Nc2ccccc2)C1` (stereo not given) the activity change, negative = inhibition was -21.6%. Compound `Cc1ccc(-c2nnc(CN3CCN(C)CC3)o2)cc1` has an activity change, negative = inhibition of 145%. For `Cc1cc(OCCCC(=O)NCCN2C(=O)S/C(=C\c3cccnc3)C2=O)ccc1Cl`, the activity change, negative = inhibition was -21.9%. In the case of `Cc1cc2cc3n(c2nn1)N=C(Cl)CC3`, the activity change, negative = inhibition is reported as -74.2% (active). Work on `CCc1ccc(NC(=O)C(C)OC(=O)/C=C/c2cccc([N+](=O)[O-])c2)cc1` (stereo not given) yielded an activity change, negative = inhibition of 7.98%. Compound `COc1ccccc1N1CC(C(=O)Nc2nnc(SCC(=O)NC(C)C)s2)CC1=O` (stereo not given) has an activity change, negative = inhibition of 45.2%. Work on `CN(CC(=O)NCc1ccc(Cl)cc1)S(=O)(=O)c1cccs1` yielded an activity change, negative = inhibition of -18.2%. `CC(=O)Nc1ccc(S(=O)(=O)N2CCN(c3ccccc3)CC2)cc1` showed an activity change, negative = inhibition of -20.6%. `CSc1ccc(Cl)c(C(=O)OCC(=O)N2CC(C)OC(C)C2)c1` (stereo not given) gave an activity change, negative = inhibition of -9.66%. Work on `Cc1oc(-c2ccccc2)nc1Cn1c(SCc2cccc(C(F)(F)F)c2)nc2cccnc21` yielded an activity change, negative = inhibition of -23.2%. In the case of `Cc1cc(Br)ccc1NC(=S)NC1CCCC1`, the activity change, negative = inhibition is reported as -24.2%.
